Assays:
Assay in all cases: PBM binding z-score (relative to random genomic background probes); higher = stronger binding; sequences stand for … in GC…GCGATTGACAGCGTAGAATGAAGG
[1] = tested on: FXR:RXRa (NR concentration 270 nM, RXRa partner concentration 90 nM)
In short: (§1)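 Probes were double-stranded and carried 34-nt variable regions with direct-repeat seeds, single-nucleotide variants, half-site ablations and random human genomic background sequences, printed on custom Agilent 4×180K protein-binding microarrays. Arrays were incubated 1 h with ligand-free nuclear receptor dimers in PBS pH 7.4, 2% milk, 0.02% Triton X-100, 1 mM DTT, 0.2 mg/mL BSA and 0.4 mg/ml salmon testes DNA. Antibodies against each partner (one per run) detected binding, and scanned fluorescence was regression-normalized. Binding z-scores use the random background probes as reference.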

[2] = tested on: LXRa:RXRa (NR concentration 270 nM, RXRa partner concentration 90 nM)
In short: as §1

[3] = tested on: LXRa homodimer (NR concentration 270 nM)
In short: as §1

[4] = tested on: LXRb:RXRa (NR concentration 270 nM, RXRa partner concentration 90 nM)
In short: as §1

[5] = tested on: LXRb homodimer (NR concentration 270 nM)
In short: as §1

[6] = tested on: PPARa:RXRa (NR concentration 270 nM, RXRa partner concentration 90 nM)
In short: as §1

[7] = tested on: PPARg:RXRa (NR concentration 180 nM, RXRa partner concentration 90 nM)
In short: as §1

[8] = tested on: PPARg:RXRa 270nM:90nM, anti-RXR (NR concentration 270 nM, RXRa partner concentration 90 nM)
In short: as §1

[9] = tested on: PPARg:RXRa 30nM:10nM, anti-RXR (NR concentration 30 nM, RXRa partner concentration 10 nM)
In short: as §1

[10] = tested on: PPARg:RXRa 90nM:30nM, anti-RXR (NR concentration 90 nM, RXRa partner concentration 30 nM)
In short: as §1

[11] = tested on: PPARg:RXRa DBDmut IVT, anti-RXR (DBD mutation: RXRa K156A/R161A, NR concentration 270 nM, RXRa partner concentration 90 nM)
In short: as §1

[12] = tested on: PPARg:RXRa IVT, anti-PPARg (NR concentration 270 nM, RXRa partner concentration 90 nM)
In short: as §1

[13] = tested on: PPARg DBDmut:RXRa IVT, anti-PPARg (DBD mutation: PPARg1 K132A/R137A, NR concentration 270 nM, RXRa partner concentration 90 nM)
In short: as §1

[14] = tested on: PPARg DBDmut IVT, anti-PPARg (DBD mutation: PPARg1 K132A/R137A, NR concentration 270 nM)
In short: as §1

[15] = tested on: PPARg homodimer (NR concentration 180 nM)
In short: as §1

[16] = tested on: PXR:RXRa (NR concentration 270 nM, RXRa partner concentration 90 nM)
In short: as §1

[17] = tested on: PXR homodimer (NR concentration 270 nM)
In short: as §1

[18] = tested on: RARa:RXR (NR concentration 270 nM, RXRa partner concentration 90 nM)
In short: as §1

[19] = tested on: RARa homodimer (NR concentration 270 nM)
In short: as §1

[20] = tested on: RARb:RXRa (NR concentration 270 nM, RXRa partner concentration 90 nM)
In short: as §1

| Sequence | PBM binding z-score [1] | PBM binding z-score [2] | PBM binding z-score [3] | PBM binding z-score [4] | PBM binding z-score [5] | PBM binding z-score [6] | PBM binding z-score [7] | PBM binding z-score [8] | PBM binding z-score [9] | PBM binding z-score [10] | PBM binding z-score [11] | PBM binding z-score [12] | PBM binding z-score [13] | PBM binding z-score [14] | PBM binding z-score [15] | PBM binding z-score [16] | PBM binding z-score [17] | PBM binding z-score [18] | PBM binding z-score [19] | PBM binding z-score [20] |
| --- | --- | --- | --- | --- | --- | --- | --- | --- | --- | --- | --- | --- | --- | --- | --- | --- | --- | --- | --- | --- |
| GCATATAGCTAATACAAGGTGAAAGTCCGATTGT | -0.158 | -0.177 | 0.202 | -0.0693 | -0.0357 | 0.477 | 0.487 | 0.425 | -0.0371 | 0.33 | 0.11 | 0.315 | 0.87 | -0.0254 | 0.259 | 0.262 | 0.241 | 0.651 | 0.533 | 0.107 |
| CCTACTGGGCCATTCTGAGGTCATTGATCATATG | 2.12 | 3.35 | 4.95 | 2.83 | 0.173 | 3.25 | 1.63 | 2.38 | 0.733 | 1.84 | 4.08 | 4.24 | 0.979 | -0.299 | 1.5 | 4.42 | 3.46 | 3.85 | -0.372 | 2.57 |
| AGTCAAAGTTTACTAGGTAACGTAAGATTCAGCT | -0.0676 | 0.666 | 0.138 | 0.287 | 0.0239 | 2.28 | 3.46 | 3.72 | 1.13 | 2.53 | 3.45 | 4.76 | 0.895 | 0.737 | 0.729 | 0.455 | 0.255 | 0.426 | 0.29 | 1.81 |
| CCGACTGGCGCATAAGGTTACCATAAGCCAGCCC | 0.387 | 1.91 | -0.184 | 0.848 | -0.921 | 0.659 | 0.557 | 0.0532 | -0.553 | -0.235 | -0.22 | -0.617 | -0.674 | -0.756 | 0.0825 | 0.285 | -0.103 | 0.776 | 0.248 | 0.721 |
| CGAACTAGGTCATTGACAGGTCAGTGAATAGTAA | 4.77 | 4.22 | 2.06 | 3.2 | 0.218 | 5.01 | 7.86 | 6.55 | 3.81 | 6.32 | 8.05 | 7.99 | 2.07 | 0.617 | 3.26 | 3.56 | 0.482 | 5.11 | 0.887 | 4.25 |
| ATCTCTAGGTAACGTTCAGTGAAAGATCGATAGA | 0.596 | 0.51 | -0.179 | 0.297 | 0.462 | 0.836 | 0.58 | 0.792 | 0.317 | 0.669 | 3.29 | 2.87 | 1.78 | 1.73 | 0.504 | 0.0439 | 0.0107 | 0.445 | 0.865 | 0.556 |
| TCTAGTTGGTCAAAGATCACACACTCGAAATGCG | 1.08 | 0.894 | 0.461 | 1.25 | 0.389 | 3.18 | 5.95 | 6.52 | 5.72 | 6.88 | 2.51 | 2.84 | 1.33 | 1.22 | 1.93 | 1.07 | 0.547 | 1.77 | 0.928 | 1.3 |
| ATCTCTAGGTAAGACTCAGTTCAGTGAAGAACGC | 0.226 | 0.477 | 0.614 | 0.261 | 1.05 | 0.0408 | -0.0322 | 0.385 | 0.412 | 0.159 | 1.86 | 0.996 | 1.18 | 1.16 | 1.11 | 1.04 | 1.31 | 0.197 | 0.948 | 0.386 |
| CGACCAAGGTCAATGCTAGGTCAGTGAAAGCATT | 6.54 | 5.4 | 1.97 | 3.95 | 0.214 | 4.99 | 3.99 | 4.62 | 1.63 | 3.37 | 3.29 | 3.59 | -0.925 | -0.0967 | 4.22 | 4.59 | 0.845 | 5.71 | 0.803 | 5.03 |
| CCTCGGAGGACAACAGGAGGTCAGAGCGGCCAGA | 1.36 | 2.25 | 2.24 | 1.42 | -0.43 | 2.09 | 0.411 | 0.182 | -0.715 | -0.31 | 0.0202 | 0.396 | -0.758 | -1.19 | 1.8 | 2.31 | 0.892 | 2.47 | 0.103 | 3 |
| TTACCAAGATGAAAGGTCGTTGATGCACGCCTTG | 1.32 | 1.82 | 0.225 | 1.6 | -0.121 | 3.04 | 3.53 | 5.28 | 3.89 | 5.86 | 0.675 | 1.47 | 0.794 | 0.0757 | 1.13 | 2.08 | 0.245 | 2.24 | 0.444 | 1.55 |
| ATCTCTAGGTAAGACGCAGTTCAGTGAAGAACGC | 0.238 | 0.0302 | 0.0448 | -0.176 | 0.151 | -0.0926 | 0.38 | 0.423 | 0.101 | 0.323 | 1.69 | 0.781 | -0.276 | 0.85 | 0.0862 | 0.526 | 0.389 | -0.309 | 0.278 | 0.0267 |
| ATCGAAAGGTCGTGCGGTGAGTATACAGAAAGGC | 5.34 | 4.25 | 0.222 | 3.12 | 1.5 | 4.84 | 3.25 | 3.58 | 1.04 | 2.23 | 0.148 | 1.68 | 0.719 | 0.4 | 3.06 | 3.2 | 0.322 | 3.75 | 0.484 | 3.7 |
| CAAACTACGTCAAGAGGTCAAAGTCCGCTTCCCG | 5.07 | 5.77 | 5.87 | 4.77 | 2.06 | 5.09 | 3.07 | 4.83 | 2.39 | 4.26 | 1.03 | 2.44 | 1.05 | 0.608 | 3.36 | 5.8 | 3.22 | 6.09 | 1.56 | 4.01 |

Source: the supplement of paper PMC6555819
